PubChem BioAssay (Tox21)
“And” between values parts separate entries of the source, which are not always exact repeats. Equal values may be shown once. Records with an inconclusive call do not appear. Entries that show only a call come without a potency. The source holds several records for some structures; these can differ, active in one and inactive in another. The source made the active and inactive calls. Unless noted, calls follow the shape of the dose curve; as a rule, active = well fitted curve in the direction sought with a large enough effect in the repeat runs; inconclusive = weak or mixed curves; inactive = no such curve, though single readings can be large; an effect the other way counts as inactive or inconclusive.

Tests used:
[1] = qHTS assay to test for compound auto fluorescence at 535 nm (green) in HEK293 cells (AID 720680)
[2] = qHTS assay to test for compound auto fluorescence at 460 nm (blue) in HEK293 cell free culture (AID 720681); also: potency is read from the fitted curve at half-maximal effect
Summary of the method: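 Test compounds were pinned into cell-free culture medium (DMEM with 10% FBS) and fluorescence was read directly at Ex/Em 405/460 nm. Signals were expressed as fluorescence equivalents of triamterene, with DMSO vehicle as control.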

[3] = qHTS assay to test for compound auto fluorescence at 535 nm (green) in HEK293 cell free culture (AID 720682)
Summary of the method: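 Cell-free medium (DMEM, 10% FBS) receives compound or DMSO by pintool. Plate read directly at Ex 485/Em 535 nm. Signal converted to fluorescein equivalency.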

[4] = qHTS assay to test for compound auto fluorescence at 590 nm (red) in HEK293 cell free culture (AID 720683)
Summary of the method: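 Tox21 10K library compounds were pinned into cell-free DMEM with 10% FBS and fluorescence was read at excitation 540 nm. Activity is expressed as Rose Bengal sodium equivalency.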

[5] = qHTS assay to test for compound auto fluorescence at 590 nm (red) in HepG2 cell free culture (AID 720684)
Summary of the method: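 Measured in medium alone (MEM containing 10% FBS) following pintool addition of compound; emission at 590 nm with 540 nm excitation, referenced to Rose Bengal sodium.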

[6] = qHTS assay to test for compound auto fluorescence at 460 nm (blue) in HepG2 cell free culture (AID 720685); also: potency is read from the fitted curve at half-maximal effect
Summary of the method: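 Compound (23 nL) or DMSO pinned into cell-free MEM with 10% FBS; blue fluorescence read at 405/460 nm excitation/emission, expressed as auto-fluorescence equivalency to triamterene.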

[7] = qHTS assay to test for compound auto fluorescence at 535 nm (green) in HepG2 cell free culture (AID 720686)
[8] = qHTS assay to test for compound auto fluorescence at 460 nm (blue) in HepG2 cells (AID 720687); also: potency is read from the fitted curve at half-maximal effect
Summary of the method: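 Cells (2,000/well in MEM with 10% FBS) attached overnight at 37 C, then were exposed to compound or DMSO for 1 hr at 37 C, 5% CO2. Fluorescence read at Ex/Em 405/460 nm, expressed as triamterene-equivalent signal.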

[9] = qHTS assay to identify small molecule antagonists of the glucocorticoid receptor (GR) signaling pathway - cell viability counter screen (AID 720693); also: nearly all actives have a fitted effect of over 55% in size
[10] = qHTS assay for identifying genotoxic compounds that show differential cytotoxicity against isogenic chicken DT40 cell lines with known DNA damage response pathways - wild type cell line (AID 743012); also: nearly all actives have a fitted effect of over 60% in size; also: potency is read from the fitted curve at half-maximal effect
Summary of the method: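 First, wild type DT40 cells were plated at 300 per well and equilibrated about 0.5 h at 37 C/5% CO2. Next, compounds in DMSO were added and exposure lasted 40 h. Finally, CellTiter-Glo was added for 30 min at room temperature and luminescence recorded.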

[11] = qHTS assay for identifying genotoxic compounds that show differential cytotoxicity against isogenic chicken DT40 cell lines with known DNA damage response pathways - Rev3 mutant cell line (AID 743014); also: nearly all actives have a fitted effect of over 55% in size; also: potency is read from the fitted curve at half-maximal effect
[12] = qHTS assay for identifying genotoxic compounds that show differential cytotoxicity against isogenic chicken DT40 cell lines with known DNA damage response pathways - Rad54/Ku70 mutant cell line (AID 743015); also: nearly all actives have a fitted effect of over 60% in size; also: potency is read from the fitted curve at half-maximal effect
[13] = qHTS assay to identify small molecule antagonists of the androgen receptor (AR) signaling pathway - cell viability counter screen (AID 743033; also: nearly all actives have a fitted effect of over 45% in size; also: potency is read from the fitted curve at half-maximal effect)
[14] = biological target: Androgen receptor (Homo sapiens) (UniProt P10275); experiment: qHTS assay to identify small molecule agonists of the androgen receptor (AR) signaling pathway (AID 743036; active = well fitted activation curve with a large enough effect in the signal ratio in the repeat runs, with a control signal flat, not every such curve was filed as active; the % refers to the signal ratio; also: potency is read from the fitted curve at half-maximal effect)
Chain of Androgen receptor (Homo sapiens) (P10275 whole entry, looked up): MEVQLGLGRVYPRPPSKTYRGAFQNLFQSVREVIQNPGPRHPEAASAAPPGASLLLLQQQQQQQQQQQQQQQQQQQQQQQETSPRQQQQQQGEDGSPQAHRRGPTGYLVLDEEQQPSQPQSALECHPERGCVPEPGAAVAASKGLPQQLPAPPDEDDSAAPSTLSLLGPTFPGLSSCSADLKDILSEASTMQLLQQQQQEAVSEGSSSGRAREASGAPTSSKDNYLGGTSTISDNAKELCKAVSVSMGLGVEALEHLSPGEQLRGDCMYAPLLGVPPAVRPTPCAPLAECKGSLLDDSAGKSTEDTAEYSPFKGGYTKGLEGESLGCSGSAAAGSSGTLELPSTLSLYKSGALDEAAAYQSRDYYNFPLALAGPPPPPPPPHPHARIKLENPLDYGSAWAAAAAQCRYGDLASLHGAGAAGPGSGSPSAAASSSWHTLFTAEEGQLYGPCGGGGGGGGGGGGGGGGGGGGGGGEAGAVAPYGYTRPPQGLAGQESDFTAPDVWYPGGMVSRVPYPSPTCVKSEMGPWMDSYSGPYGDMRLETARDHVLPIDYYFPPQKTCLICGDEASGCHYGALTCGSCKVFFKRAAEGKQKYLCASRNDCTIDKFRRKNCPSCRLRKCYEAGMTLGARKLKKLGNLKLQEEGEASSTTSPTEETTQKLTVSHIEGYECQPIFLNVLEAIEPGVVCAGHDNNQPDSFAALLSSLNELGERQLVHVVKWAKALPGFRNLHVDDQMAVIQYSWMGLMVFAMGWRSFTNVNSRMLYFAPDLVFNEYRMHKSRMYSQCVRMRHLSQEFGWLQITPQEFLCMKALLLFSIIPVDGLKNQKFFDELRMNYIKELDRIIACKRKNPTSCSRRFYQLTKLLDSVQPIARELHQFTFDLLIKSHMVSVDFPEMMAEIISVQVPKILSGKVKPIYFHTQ
Summary of the method: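 AR-bla HEK293 cells, 2,000/well; 4 h preincubation 37C/5% CO2; compound (DMSO) 16 h at 37C; LiveBLAzer B/G FRET substrate 2 h RT; fluorescence intensity read-out.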

[15] = biological target: Androgen receptor (Homo sapiens) (UniProt P10275); experiment: qHTS assay to identify small molecule agonists of the androgen receptor (AR) signaling pathway using the MDA cell line (AID 743040; also: nearly all actives have a fitted effect of over 20% in size); conditions: MDA-kb2 AR-luc cells, MMTV luciferase, 16 h; at 70.3 µM (top of the series); stronger effect = higher value
Summary of the method: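 Luminescence from ONE-Glo, read after 30 min at room temperature, reflects MMTV-driven luciferase in MDA-kb2 cells (AR- and GR-responsive). Treatment lasted 16 h at 37C, 0% CO2.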

[16] = qHTS assay to identify small molecule antagonists of the androgen receptor (AR) signaling pathway using the MDA cell line - cell viability counter screen (AID 743041; also: nearly all actives have a fitted effect of over 45% in size)
Summary of the method: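 Viability counter screen run alongside the AR antagonist reporter: cells seeded 5 h before compound, R1881 added, 16 h incubation at 37C without CO2, fluorescent CellTiter-Fluor signal quantified.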

[17] = biological target: Androgen receptor (Homo sapiens) (UniProt P10275); experiment: qHTS assay to identify small molecule antagonists of the androgen receptor (AR) signaling pathway using the MDA cell line (AID 743042; also: nearly all actives have a fitted effect of over 55% in size)
Summary of the method: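 MDA-kb2 cells (human breast carcinoma, stably carrying an MMTV-luciferase reporter responsive to AR and GR) were plated at 3,000 cells/well and preincubated 5 hr at 37C, then given compound plus R1881 agonist for 16 h. ONE-Glo luminescence was read.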

[18] = biological target: Glucocorticoid receptor (Homo sapiens) (UniProt P04150); experiment: qHTS assay to identify small molecule agonists of the glucocorticoid receptor (GR) signaling pathway (AID 720691; active = well fitted activation curve with a large enough effect in the signal ratio in the repeat runs, not every such curve was filed as active; the % refers to the signal ratio)
Chain of Glucocorticoid receptor (Homo sapiens) (P04150 whole entry, looked up): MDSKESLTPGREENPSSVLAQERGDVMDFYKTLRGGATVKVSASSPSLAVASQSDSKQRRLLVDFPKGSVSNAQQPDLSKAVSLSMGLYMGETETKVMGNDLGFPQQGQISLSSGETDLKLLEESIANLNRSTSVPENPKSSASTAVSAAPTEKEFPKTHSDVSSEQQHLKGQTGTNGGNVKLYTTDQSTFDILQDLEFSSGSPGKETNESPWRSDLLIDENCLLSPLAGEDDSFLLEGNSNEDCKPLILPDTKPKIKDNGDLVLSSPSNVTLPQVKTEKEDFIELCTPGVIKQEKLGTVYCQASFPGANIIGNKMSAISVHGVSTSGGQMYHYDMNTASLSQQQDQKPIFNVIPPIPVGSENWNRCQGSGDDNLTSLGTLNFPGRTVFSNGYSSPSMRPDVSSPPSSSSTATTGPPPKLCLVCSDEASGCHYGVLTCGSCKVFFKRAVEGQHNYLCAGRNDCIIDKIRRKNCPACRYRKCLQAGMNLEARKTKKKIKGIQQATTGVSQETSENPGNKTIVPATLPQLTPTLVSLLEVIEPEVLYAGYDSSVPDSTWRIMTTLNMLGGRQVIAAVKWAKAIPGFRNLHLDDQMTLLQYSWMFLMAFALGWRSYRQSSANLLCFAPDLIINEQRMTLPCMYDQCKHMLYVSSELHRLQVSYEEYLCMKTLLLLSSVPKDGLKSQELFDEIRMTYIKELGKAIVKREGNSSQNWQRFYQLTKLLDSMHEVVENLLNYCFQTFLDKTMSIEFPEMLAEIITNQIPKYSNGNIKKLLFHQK
Summary of the method: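 qHTS in GR-bla HeLa cells: 4 h settling at 37 C/5% CO2, 18 h compound incubation at 37 C, 2 h LiveBLAzer B/G FRET substrate at room temperature, fluorescence intensity measured.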

[19] = biological target: Glucocorticoid receptor (Homo sapiens) (UniProt P04150); experiment: qHTS assay to identify small molecule antagonists of the glucocorticoid receptor (GR) signaling pathway (AID 720692; active = well fitted inhibition curve with a large enough effect in the signal ratio in the repeat runs, not every such curve was filed as active; the % refers to the signal ratio; also: potency is read from the fitted curve at half-maximal effect)
Summary of the method: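 Inhibition of glucocorticoid signalling is measured in HeLa cells with a GRE-controlled beta-lactamase reporter; cells are co-treated with compound and 5 nM dexamethasone (final) for 18 h before FRET substrate readout.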

[20] = biological target: Androgen receptor (Homo sapiens) (UniProt P10275); experiment: qHTS assay to identify small molecule antagonists of the androgen receptor (AR) signaling pathway (AID 743035; active = well fitted inhibition curve with a large enough effect in the signal ratio in the repeat runs, not every such curve was filed as active; the % refers to the signal ratio)
Summary of the method: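 Beta-lactamase FRET read (2 h RT incubation with LiveBLAzer B/G) following 16 h of compound plus R1881 treatment of AR-UAS-bla HEK293 cells, which had been pre-incubated 4 h at 37C.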
Tags tell the direction and shape of the fitted curve or compound fluorescence and quenching.

| Structure (SMILES) | outcome [1] | Potency [2] | outcome [3] | outcome [4] | outcome [5] | Potency [6] | outcome [7] | Potency [8] | Potency [9] | Potency [10] | Potency [11] | Potency [12] | Potency [13] | Potency [14] | activity change [15] | Potency [16] | Potency [17] | outcome [18] | Potency [19] | Potency [20] |
| --- | --- | --- | --- | --- | --- | --- | --- | --- | --- | --- | --- | --- | --- | --- | --- | --- | --- | --- | --- | --- |
| Nc1nc(N)c2nc(-c3ccccc3)c(N)nc2n1 | inactive | 12.6 µM (active) and 39.8 µM (active) | inactive | inactive | inactive | 12.6 µM [fluorescent] (active) and 39.8 µM [fluorescent] (active) | inactive | 12.6 µM [fluorescent] (active) and 39.8 µM [fluorescent] (active) | inactive | 11.9 µM (active) and 12.3 µM (active) and 4.86 µM (active) | 9.44 µM (active) and 3.9 µM (active) and 6.11 µM (active) | 26.6 µM (active) and 6.94 µM (active) and 21.7 µM (active) | 49.5 µM (active) | 21.3 µM (active) and 49.5 µM (active) and 49 µM (active) | 18% (inactive) | inactive | inactive |  |  |  |
| O=C1C(N(CO)C(=O)NCO)N(CO)C(=O)N1CO (configuration not stated) | inactive | inactive | inactive | inactive | inactive | inactive | inactive | inactive | inactive | inactive | inactive | inactive | inactive |  |  | inactive |  |  |  |  |
| Nc1cccc(C(F)(F)F)c1 | inactive | inactive | inactive | inactive | inactive | inactive | inactive | inactive | inactive | inactive | inactive | inactive | inactive |  |  | inactive |  |  |  |  |
| C[n+]1ccn(CCO)c1 | inactive | inactive | inactive | inactive | inactive | inactive | inactive | inactive | inactive | inactive | inactive | inactive | inactive |  |  | inactive |  | inactive | inactive |  |
| CC(=O)OC(C)(C)C1CC=C(C)CC1 (configuration not stated) | inactive | inactive | inactive | inactive | inactive | inactive | inactive | inactive | inactive | inactive | inactive | inactive and 54.5 µM (active) | inactive |  |  | inactive |  |  |  |  |
| CC[N+](CC)(CC(=O)Nc1c(C)cccc1C)Cc1ccccc1 | inactive | inactive | inactive | inactive | inactive | inactive | inactive | inactive | inactive | inactive and 43.3 µM (active) | inactive and 30.6 µM (active) | inactive | inactive |  |  | inactive |  |  |  |  |
| CC(O)CNCC(C)O (configuration not stated) | inactive | inactive | inactive | inactive | inactive | inactive | inactive | inactive | inactive | inactive | inactive | inactive | inactive |  |  | inactive |  |  |  |  |
| CCc1cccc(O)c1 | inactive | inactive | inactive | inactive | inactive | inactive | inactive | inactive | inactive | inactive | inactive | inactive | inactive |  |  | inactive |  |  |  |  |
| COc1cc(NC(=O)CC(C)=O)c(OC)cc1Cl | inactive | inactive | inactive | inactive | inactive | inactive | inactive | inactive | inactive | inactive | inactive | inactive | inactive |  |  | inactive |  | inactive | 54.9 µM (active) |  |
| CC(C)(CO)CO | inactive | inactive | inactive |  | inactive | inactive | inactive | inactive | inactive | inactive | inactive | inactive | inactive | inactive | 0.0392% (inactive) and -0.381% (inactive) | inactive | inactive | inactive | inactive | inactive |
| CC1=CC(=O)CC(C)(C)C1 | inactive | inactive | inactive |  | inactive | inactive | inactive | inactive | inactive | inactive | inactive | inactive | inactive |  |  | inactive |  | inactive | inactive |  |
